# Values joined by “and” are separate entries in the source; they are usually repeats but may differ in a detail not shown here. Equal entries are not always repeated. Records with an inconclusive call do not appear. Entries that show only a call come without a potency. Some compounds were tested as several samples or in several runs, with calls that do not always agree. Active and inactive are the calls of the source. Unless noted, calls follow the shape of the full dose curve.
# Legend:
# [1] = qHTS for Inhibitors of the Functional Ribonucleoprotein Complex (vRNP) of Lassa (LASV) Arenavirus: LASV Primary Screen - GLuc reporter signal (AID 1347082; calls by dose curve; tested in HEK293 reporter line; also: nearly all actives have a fitted effect of over 60% in size)
# [2] = qHTS for Inhibitors of the Functional Ribonucleoprotein Complex (vRNP) of Lassa (LASV) Arenavirus: Viability assay - alamar blue signal for LASV Primary Screen (AID 1347083; calls by dose curve; tested in HEK293 reporter line; also: nearly all actives have a fitted effect of over 80% in size)
# [3] = qHTS for Inhibitors of the Functional Ribonucleoprotein Complex (vRNP) of Lymphocytic Choriomeningitis Arenaviruses (LCMV): Viability assay - alamar blue signal for LCMV Primary Screen (AID 1347085; calls by dose curve; tested in HEK293 reporter line; also: nearly all actives have a fitted effect of over 80% in size)
# [4] = target: Nucleoprotein (Lymphocytic choriomeningitis virus (strain Armstrong)) (UniProt P09992); test: qHTS for Inhibitors of the Functional Ribonucleoprotein Complex (vRNP) of Lymphocytic Choriomeningitis Arenaviruses (LCMV): LCMV Primary Screen - GLuc reporter signal (AID 1347086); also: nearly all actives have a fitted effect of over 70% in size
# [5] = Primary qHTS for inhibitors of SARS-S pseudo-typed particle cell entry (AID 1479145); also: nearly all actives have a fitted effect of over 45% in size
# [6] = Primary qHTS for Huh7 cytotoxicity: counterscreen for inhibitors of MERS-S pseudotyped particle cell entry (AID 1479147); conditions: outcome: dose series up to 57.1 µM unless noted
# [7] = Primary qHTS for inhibitors of MERS-S pseudo-typed particle cell entry (AID 1479149); also: nearly all actives have a fitted effect of over 60% in size; also: potency is read from the fitted curve at half-maximal effect
# [8] = Primary qHTS for Vero E6 cytotoxicity: counterscreen for inhibitors of SARS-S pseudo-typed particle cell entry (AID 1479150); conditions: outcome: dose series up to 57.1 µM unless noted
# [9] = Cytotoxicity counterscreen for inhibitors of SARS-CoV-2 cell entry (AID 1645845); also: nearly all actives have a fitted effect of over 50% in size; also: potency is read from the fitted curve at half-maximal effect
# Summary of the method: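 48 h compound treatment (after 1 h preincubation), HEK293-ACE2 cells, 37 C/5% CO2; ATP luminescence endpoint; normalized to cell wells and media blanks.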
# [10] = VSVG counterscreen qHTS to identify inhibitors of SARS-CoV-2 cell entry (AID 1645847); also: potency is read from the fitted curve at half-maximal effect; nearly all actives have a fitted effect of over 65% in size
# Summary of the method: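 Luminescence read after 48 h infection at 37 C with VSV-G-pseudotyped MLV particles, following 1 h compound exposure of Expi293F cells stably expressing human ACE2; scaled between bald particle and VSV-G particle wells.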
# [11] = Validation screen for inhibitors of Lassa infection (AID 463096); also: potency is read from the fitted curve at half-maximal effect
# [12] = Inducers of the Endoplasmic Reticulum Stress Response (ERSR) in human glioma: Validation (AID 504836; active = well fitted curve in the direction sought with a large enough effect; an effect the other way counts as inactive or inconclusive)
# Summary of the method: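 ERSR induction read as luciferase luminescence (Bright-Glo, 10 min at room temperature) in stably transfected human U87-MG glioma cells exposed to compounds for 16 h, using GRP78 as sensor.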
# [13] = Primary qHTS to identify inhibitors of SARS-CoV-2 cell entry (AID 1645846); also: nearly all actives have a fitted effect of over 45% in size
# Summary of the method: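 Entry measured by luciferase signal 48 h after adding SARS-CoV-2-S pseudotyped MLV particles to HEK293-ACE2 cells preincubated 1 h with compounds. Normalisation: bald particles and spike particles.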
# [14] = target: Peroxisome proliferator-activated receptor delta (Homo sapiens) (UniProt Q03181); test: qHTS assay for small molecule agonists of peroxisome proliferator-activated receptor delta signaling (AID 588534)
# Summary of the method: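 Fluorescence from CCF4 substrate cleavage by beta-lactamase reporter, read 2 hrs at RT, measured agonist activity. Compounds were tested with 18 hrs exposure at 37 C. Concentration-response data fitted to Hill equation.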
# [15] = target: Luciferin 4-monooxygenase (Photinus pyralis) (UniProt P08659); test: Biochemical firefly luciferase enzyme assay for NPC (AID 624030; active = well fitted curve in the direction sought with a large enough effect; an effect the other way counts as inactive or inconclusive;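 also: purified P. pyralis luciferase at 10 nM with luciferin and ATP substrate; nearly all actives have a fitted effect of over 70% in size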)
# Summary of the method: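 Direct inhibition of firefly luciferase enzyme (10 nM final, 50 mM Tris Acetate) assessed by luminescence within 5 minutes. Percent activity scaled between DMSO and PTC124 positive control, with concentration-effect curves classified by fit quality and response.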
# [16] = target: Nuclear receptor subfamily 1 group I member 3 (Homo sapiens) (UniProt Q14994); test: Primary qHTS for antagonist of constitutive androstane receptor (CAR) against the NCATS DSHEA and TCM libraries (AID 1794836; active = well fitted curve in the direction sought with a large enough effect; an effect the other way counts as inactive or inconclusive;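 also: HepG2 cells stably expressing hCAR with CYP2B6 luciferase reporter stimulated by CITCO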)
# Summary of the method: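 Antagonist mode: CAR reporter luminescence (ONE-Glo) in HepG2-CYP2B6-hCAR cells stimulated with 48 uM CITCO (final) over 24 h at 37 C, compounds titrated; viability read first by CellTiter-Fluor fluorescence.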
# [17] = target: Alpha-galactosidase (Coffea arabica) (UniProt Q42656); test: Counterscreen for Glucocerebrosidase Inhibitors: qHTS Assay for Coffee Bean alpha-Galactosidase at pH 4.5 (AID 957; active = well fitted curve in the direction sought with a large enough effect; an effect the other way counts as inactive or inconclusive)
# Summary of the method: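 Coffee bean alpha-galactosidase 2 nM, substrate 4-MU-alpha-Gal 80 uM, pH 4.5 citrate/Tween-20, 20 min RT. Cpd titration 0.7 nM–77 uM. Stop pH 10, fluorescence 365/440 nm; Hill-equation AC50.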
# [18] = target: Alpha-galactosidase (Coffea arabica) (UniProt Q42656); test: Counterscreen for Glucocerebrosidase Inhibitors: qHTS Assay for Coffee Bean alpha-Galactosidase at pH 5.9 (AID 998; active = well fitted curve in the direction sought with a large enough effect; an effect the other way counts as inactive or inconclusive)
# Summary of the method: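 Compounds were titrated from 0.7 nM to 77 uM against green coffee bean alpha-galactosidase (2 nM) using 80 uM fluorogenic 4-methylumbelliferyl substrate. After 20 min at room temperature, reactions were stopped at pH 10 and read by fluorescence.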
# [19] = Confirmatory qHTS to identify inhibitors of SARS-CoV-2 cell entry (AID 1645844); also: potency is read from the fitted curve at half-maximal effect; nearly all actives have a fitted effect of over 45% in size
# Summary of the method: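 Luminescence from a luciferase reporter, read 48 hr after pseudotyped-particle addition, gives entry signal, normalised to spike-bearing PP wells and bald PP lacking fusion protein wells. Cells are Expi293F stably expressing human ACE2, compound-pretreated 1 hr.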
# [20] = target: Endonuclease 4 (Escherichia coli (strain K12)) (UniProt P0A6C1); test: Counterscreen for APE1 Inhibitors: qHTS Validation Assay for Inhibitors of Endonuclease IV (AID 1708; active = well fitted curve in the direction sought with a large enough effect; an effect the other way counts as inactive or inconclusive)
# Summary of the method: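 qHTS concentration-response format; LOPAC1280 tested under APE1-screen conditions. 2 nM enzyme, 15 min compound preincubation at RT, then 50 nM TAMRA/BHQ-2 abasic substrate; kinetic fluorescence read, three reads at 60 s intervals.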
# [21] = activity change, negative = inhibition: at 57.1 µM (top of the series) unless noted
# Sequence of Nucleoprotein (Lymphocytic choriomeningitis virus (strain Armstrong)) (P09992 whole entry, looked up): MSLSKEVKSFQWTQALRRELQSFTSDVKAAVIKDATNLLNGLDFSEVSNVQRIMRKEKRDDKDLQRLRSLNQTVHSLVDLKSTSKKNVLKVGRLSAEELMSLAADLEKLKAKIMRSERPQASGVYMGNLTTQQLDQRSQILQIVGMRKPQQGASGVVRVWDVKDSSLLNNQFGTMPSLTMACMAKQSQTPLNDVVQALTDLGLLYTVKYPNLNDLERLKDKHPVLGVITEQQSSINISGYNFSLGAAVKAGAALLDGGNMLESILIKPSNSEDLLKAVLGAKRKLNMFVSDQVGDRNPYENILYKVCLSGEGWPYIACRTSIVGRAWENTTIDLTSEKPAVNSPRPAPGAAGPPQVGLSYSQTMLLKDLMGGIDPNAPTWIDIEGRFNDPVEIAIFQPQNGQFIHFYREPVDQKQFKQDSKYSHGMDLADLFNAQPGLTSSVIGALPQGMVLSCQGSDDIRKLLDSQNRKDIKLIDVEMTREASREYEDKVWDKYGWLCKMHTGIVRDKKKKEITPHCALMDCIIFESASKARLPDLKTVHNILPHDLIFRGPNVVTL
# Sequence of Peroxisome proliferator-activated receptor delta (Homo sapiens) (Q03181 whole entry, looked up): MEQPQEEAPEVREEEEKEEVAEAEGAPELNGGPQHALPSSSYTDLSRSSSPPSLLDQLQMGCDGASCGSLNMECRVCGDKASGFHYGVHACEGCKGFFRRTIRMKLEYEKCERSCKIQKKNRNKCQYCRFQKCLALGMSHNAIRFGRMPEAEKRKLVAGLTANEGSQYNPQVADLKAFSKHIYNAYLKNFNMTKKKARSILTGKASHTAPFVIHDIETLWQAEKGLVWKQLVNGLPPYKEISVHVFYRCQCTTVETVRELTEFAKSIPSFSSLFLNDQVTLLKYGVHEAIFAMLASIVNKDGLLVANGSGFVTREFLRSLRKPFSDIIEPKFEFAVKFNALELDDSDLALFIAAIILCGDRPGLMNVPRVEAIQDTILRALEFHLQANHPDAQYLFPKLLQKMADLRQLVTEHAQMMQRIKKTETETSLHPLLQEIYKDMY
# Sequence of Alpha-galactosidase (Coffea arabica) (Q42656 whole entry, looked up): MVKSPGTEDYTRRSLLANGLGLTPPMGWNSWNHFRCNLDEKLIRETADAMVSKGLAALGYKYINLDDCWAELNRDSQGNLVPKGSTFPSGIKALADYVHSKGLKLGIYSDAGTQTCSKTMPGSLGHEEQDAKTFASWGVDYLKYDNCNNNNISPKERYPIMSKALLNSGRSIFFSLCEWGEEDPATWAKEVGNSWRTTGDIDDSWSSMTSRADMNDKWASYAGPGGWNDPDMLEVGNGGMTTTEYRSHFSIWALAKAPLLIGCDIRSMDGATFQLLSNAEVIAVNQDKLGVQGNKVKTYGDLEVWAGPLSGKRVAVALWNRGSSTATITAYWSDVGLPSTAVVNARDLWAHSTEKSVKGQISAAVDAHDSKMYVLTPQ
# Sequence of Luciferin 4-monooxygenase (Photinus pyralis) (P08659 whole entry, looked up): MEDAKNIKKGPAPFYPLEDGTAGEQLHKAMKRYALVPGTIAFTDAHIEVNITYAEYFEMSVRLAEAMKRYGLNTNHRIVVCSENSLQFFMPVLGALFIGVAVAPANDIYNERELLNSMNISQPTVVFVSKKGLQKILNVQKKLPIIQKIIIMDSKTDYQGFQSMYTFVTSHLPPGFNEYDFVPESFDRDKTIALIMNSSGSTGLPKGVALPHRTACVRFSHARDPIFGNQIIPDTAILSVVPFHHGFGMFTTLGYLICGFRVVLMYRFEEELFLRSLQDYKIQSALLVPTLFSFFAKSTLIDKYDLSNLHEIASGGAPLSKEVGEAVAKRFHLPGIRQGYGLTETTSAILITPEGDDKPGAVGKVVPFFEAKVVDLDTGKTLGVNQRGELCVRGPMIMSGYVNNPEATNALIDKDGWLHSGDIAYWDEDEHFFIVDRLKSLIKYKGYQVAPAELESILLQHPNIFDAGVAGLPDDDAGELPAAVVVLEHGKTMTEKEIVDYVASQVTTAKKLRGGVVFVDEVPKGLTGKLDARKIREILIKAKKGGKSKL
# Sequence of Nuclear receptor subfamily 1 group I member 3 (Homo sapiens) (Q14994 whole entry, looked up): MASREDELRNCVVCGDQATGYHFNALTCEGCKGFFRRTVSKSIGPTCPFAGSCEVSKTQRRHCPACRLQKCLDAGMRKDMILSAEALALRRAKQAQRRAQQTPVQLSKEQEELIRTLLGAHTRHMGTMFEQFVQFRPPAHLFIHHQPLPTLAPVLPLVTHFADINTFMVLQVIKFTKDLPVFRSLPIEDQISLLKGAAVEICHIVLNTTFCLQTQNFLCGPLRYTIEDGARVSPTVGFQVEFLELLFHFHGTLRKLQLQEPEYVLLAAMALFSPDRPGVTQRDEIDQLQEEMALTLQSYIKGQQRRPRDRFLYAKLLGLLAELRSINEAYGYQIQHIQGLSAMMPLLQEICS
smiles,measurement,setting,value
CCOC(=O)[C@@H](N)Cc1ccc(-c2cc(O[C@H](c3ccc(Cl)cc3-n3ccc(C)n3)C(F)(F)F)nc(N)n2)cc1,Potency,[1],inactive
same,Potency,[2],inactive
same,Potency,[3],inactive
same,Potency,[4],inactive
same,Potency,[5],inactive
same,outcome,[6],inactive
same,Potency,[7],inactive
same,outcome,[8],inactive
same,Potency,[9],inactive
same,Potency,[10],19200 nM (active)
CC1=C(/C=C/C(C)=C/C=C/C(C)=C\C(=O)O)C(C)(C)CCC1,Potency,[11],inactive
same,outcome,[12],inactive
same,Potency,[1],inactive
same,Potency,[2],inactive
same,Potency,[3],inactive
same,Potency,[4],inactive
same,Potency,[5],inactive
same,outcome,[6],inactive
same,Potency,[7],inactive
same,outcome,[8],inactive
same,Potency,[9],inactive
same,Potency,[13]; [21],inactive
same,"activity change, negative = inhibition",[13]; [21],-7.39%
COc1cc2c(cc1Cc1cccc(Cl)c1F)c(=O)c(C(=O)O)cn2[C@H](CO)C(C)C,Potency,[1],inactive
same,Potency,[2],inactive
same,Potency,[3],inactive
same,Potency,[4],inactive
same,Potency,[5],inactive
same,outcome,[6],inactive
same,Potency,[7],12600 nM (active)
same,outcome,[8],inactive
same,Potency,[9],inactive
same,"activity change, negative = inhibition",[13]; [21],-96.1% and -86.8%
same,Potency,[10],17.1 nM (active)
CCCCCCCCCC(=O)O,Potency,[14],inactive
same,Potency,[1],inactive
same,Potency,[2],inactive
same,Potency,[3],inactive
same,Potency,[4],inactive
same,Potency,[5],inactive
same,outcome,[6],inactive
same,Potency,[7],inactive
same,outcome,[8],inactive
same,Potency,[9],inactive
same,Potency,[13]; [21],inactive
Nc1ncnc2c1ncn2[C@@H]1O[C@H](COP(=O)(O)OP(=O)(O)OP(=O)(O)O)[C@@H](O)[C@H]1O,Potency,[15],inactive
same,Potency,[1],inactive
same,Potency,[2],inactive
same,Potency,[3],inactive
same,Potency,[4],inactive
same,outcome,[5],inactive [at 0.573 µM]
same,"activity change, negative = cytotoxicity",[6],-18.7% [at 0.573 µM] (inactive)
same,"activity change, negative = inhibition",[7],-11.5% [at 0.573 µM] (inactive)
same,"activity change, negative = cytotoxicity",[8],-8.27% [at 0.573 µM] (inactive)
same,"activity change, negative = cytotoxicity",[9],-13.7% [at 0.702 µM] (inactive)
NC[C@H]1O[C@H](O[C@H]2[C@@H](O)[C@@H](O[C@H]3O[C@H](CO)[C@@H](O)[C@H](N)[C@@H]3O)[C@H](N)C[C@@H]2N)[C@H](N)C[C@H]1O,Potency,[1],inactive
same,Potency,[2],inactive
same,Potency,[3],inactive
same,Potency,[4],inactive
same,"activity change, negative = inhibition",[5],-1.32% [at 11.4 µM] (inactive)
same,outcome,[6],inactive [at 11.4 µM]
same,outcome,[7],inactive [at 11.4 µM]
same,outcome,[8],inactive [at 11.4 µM]
same,outcome,[9],inactive [at 11.3 µM]
same,"activity change, negative = inhibition",[13]; [21],-15.5% [at 11.3 µM]
CCCCCCCC(=O)O,Potency,[1],inactive
same,Potency,[2],inactive
same,Potency,[3],inactive
same,Potency,[4],inactive
same,Potency,[5],inactive
same,outcome,[6],inactive
same,Potency,[7],inactive
same,outcome,[8],inactive
same,Potency,[9],inactive
same,"activity change, negative = inhibition",[13]; [21],1.02%
same,Potency,[16],inactive
O=C(Nc1c(Cl)cncc1Cl)c1ccc(OC(F)F)c(OCC2CC2)c1,Potency,[1],inactive
same,Potency,[2],inactive
same,Potency,[3],inactive
same,Potency,[4],inactive
same,Potency,[5],inactive
same,outcome,[6],inactive
same,Potency,[7],inactive
same,outcome,[8],inactive
same,Potency,[9],inactive
same,"activity change, negative = inhibition",[13]; [21],-7.18%
c1cc(CN2CCCNCCNCCCNCC2)ccc1CN1CCCNCCNCCCNCC1,Potency,[1],inactive
same,Potency,[2],inactive
same,Potency,[3],inactive
same,Potency,[4],inactive
same,"activity change, negative = inhibition",[5],-15.1% [at 5.34 µM] (inactive)
same,outcome,[6],inactive [at 5.34 µM]
same,outcome,[7],inactive [at 5.34 µM]
same,outcome,[8],inactive [at 5.34 µM]
same,Potency,[9],inactive
same,"activity change, negative = inhibition","[13]; SARS-CoV-2 pseudovirus cell entry assay, luminescence, at 5.25 µM (top of the series)",-25.3%
same,"activity change, negative = inhibition","[13]; SARS-CoV-2 pseudovirus cell entry assay, luminescence, at 57.1 µM (top of the series)",-51.7%
CCN(C(=O)c1c(O)c2c(Cl)cccc2n(C)c1=O)c1ccccc1,Potency,[1],inactive
same,Potency,[2],inactive
same,Potency,[3],inactive
same,Potency,[4],inactive
same,Potency,[5],inactive
same,outcome,[6],inactive
same,Potency,[7],inactive
same,outcome,[8],inactive
same,Potency,[9],inactive
same,"activity change, negative = inhibition",[13]; [21],-55.1% and -33%
COc1ccc(/C=C/C(=O)Nc2ccccc2C(=O)O)cc1OC,outcome,[17],inactive
same,outcome,[18],inactive
same,Potency,[11],2820 nM (active)
same,outcome,[12],inactive
same,Potency,[1],inactive
same,Potency,[2],inactive
same,Potency,[3],inactive
same,Potency,[4],inactive
same,outcome,[6],inactive
same,Potency,[7],inactive
same,outcome,[8],inactive
same,Potency,[19],429 nM (active)
same,Potency,[9],17.8 µM (active) and inactive
same,"activity change, negative = inhibition",[13]; [21],-78.6% and -67.4%
same,Potency,[10],857 nM (active)
CC(/C=C/C=C(\C)C(=O)O[C@@H]1O[C@H](CO[C@@H]2O[C@H](CO)[C@@H](O)[C@H](O)[C@H]2O)[C@@H](O)[C@H](O)[C@H]1O)=C\C=C\C=C(C)\C=C\C=C(/C)C(=O)O[C@@H]1O[C@H](CO[C@@H]2O[C@H](CO)[C@@H](O)[C@H](O)[C@H]2O)[C@@H](O)[C@H](O)[C@H]1O,Potency,[1],inactive
same,Potency,[2],inactive
same,Potency,[3],inactive
same,Potency,[4],inactive
same,Potency,[5],inactive
same,outcome,[6],inactive
same,Potency,[7],inactive
same,outcome,[8],inactive
same,Potency,[9],inactive
same,"activity change, negative = inhibition",[13]; [21],-12.5%
CC(CC=O)CCCC(C)(C)O (stereo not drawn),Potency,[1],inactive
same,Potency,[2],inactive
same,Potency,[3],inactive
same,Potency,[4],inactive
same,Potency,[5],inactive
same,outcome,[6],inactive
same,Potency,[7],inactive
same,outcome,[8],inactive
same,Potency,[9],inactive
same,"activity change, negative = inhibition",[13]; [21],-11.7%
C[C@@H](O)[C@H]1C(=O)N2C(C(=O)OCOC(=O)C(C)(C)C)=C(SC3CN(C4=NCCS4)C3)[C@H](C)[C@H]12,Potency,[1],inactive
same,Potency,[2],inactive
same,Potency,[3],inactive
same,Potency,[4],inactive
same,Potency,[5],inactive
same,outcome,[6],inactive
same,Potency,[7],inactive
same,outcome,[8],inactive
same,Potency,[9],inactive
CN[C@H](CC(C)C)C(=O)N[C@H]1C(=O)N[C@@H](CC(N)=O)C(=O)N[C@H]2C(=O)N[C@H]3C(=O)N[C@H](C(=O)N[C@H](C(=O)O)c4cc(O)cc(O)c4-c4cc3ccc4O)[C@H](O)c3ccc(c(Cl)c3)Oc3cc2cc(c3O[C@@H]2O[C@H](CO)[C@@H](O)[C@H](O)[C@H]2O[C@H]2C[C@](C)(N)[C@H](O)[C@H](C)O2)Oc2ccc(cc2Cl)[C@H]1O,outcome,[20],inactive
same,Potency,[11],inactive
same,Potency,[1],inactive
same,Potency,[2],inactive
same,Potency,[3],inactive
same,Potency,[4],inactive
same,Potency,[5],inactive
same,outcome,[6],inactive [at 26.4 µM]
same,Potency,[7],inactive
same,outcome,[8],inactive
same,Potency,[9],inactive
same,"activity change, negative = inhibition",[13]; [21],-14.9% [at 27.1 µM] and -31.1% [at 27.1 µM]
